Assay results as given in PubChem BioAssay AID2685 (National Center for Advancing Translational Sciences (NCATS), 2010).
Among all 320,000 compounds or so, about 2,100 (0.66%) were called active. Roughly 53% stayed inconclusive and do not appear here. Calls follow the shape of the dose curve; as a rule, active = well fitted inhibition curve with a large enough effect in the signal ratio, with a control signal flat (not every such curve was filed as active); inconclusive = small, poorly fitted or top-dose-only effect, or effect the other way, or a change in a side signal; inactive = flat fitted curve, though single readings scatter; the % refers to the signal ratio. For the sample, actives were picked, then their nearest neighbours and some compounds at random.

Test: qHTS Assay for Lipid Storage Modulators in Drosophila S3 Cells;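 as to cell number change: cells counted by Cell Tracker Red CMTPX staining in the red channel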; as to lipid storage change, negative = inhibition: % is scaled to controls: 0 for no effect and ±100 for the full control effect
Settings: BODIPY lipid droplet fluorescence, 18-24 h, cells fed with added oleic acid; cell number change: measured here: cell count max response; series mostly up to 46.1 µM
Description: NIH Molecular Libraries Probe Production Centers Network [MLPCN] NIH Chemical Genomics Center [NCGC] MLPCN Grant: 1 R03 MH085686-01 Assay Submitter (PI): Beller, Mathias; Max-Planck-Institut fur Biophysikalische Chemie NCGC Assay Overview: Storing lipids as a reservoir for energy or the anabolism of elementary metabolites is a common feature of probably all cells and is conserved from bacteria to humans. The universal cellular lipid storage organelle is the so-called lipid storage droplet (LD). Although ubiquitous, LDs share a simple structure composed of a hydrophobic core that harbors the storage lipids, which is shielded by a droplet-specific phospholipid monolayer to which proteins are attached. The current model of LD biogenesis involves an incorporation of the lipid core into the membrane leaflets of the endoplasmic reticulum (ER) followed by a subsequent budding-like maturation of a LD, which ultimately pinches off. Once released, LD volume can increase by localized lipogenesis or fusion of existing droplet. Storage lipids are re-mobilized enzymatically by lipase activity. Lipase regulation in the adipocyte is heavily studied and involves multiple components including catecholamine signaling, the LD-associated proteins Perilipin and comparative gene identification (CGI-58) and at least two lipases named hormone sensitive lipase (HSL) and adipocyte triglyceride lipase (ATGL). LD regulation outside of the adipocyte is poorly understood and only few components are known. However, there is an urgent need to learn more about ectopic fat depots as mislocalized storage of lipids, for example in the liver or muscle, is an eminent health problem associated with insulin resistance or the metabolic syndrome. We developed a laser-scanning cytometer assay to enable 1,536-well screening and combined the results of the small molecules screen with an RNAi database based on lipid storage.
Triacsin C (Sigma-Aldrich T-4540), an inhibitor of long-chain fatty acyl CoA synthetase that blocks synthesis of triglycerides, was used as a positive control for lipid under-storage. A total of 23 nL of compound solution of different concentrations were transferred to the assay plates using a Kalypsys pin tool equipped with a 1,536-pin array containing 10-nL slotted pins (FP1S10, 0.457-mm diameter, 50.8 mm long; V&P Scientific). One microliter of oleic acid (400 uM) was added, and the plate was lidded with stainless steel rubber gasket lined lids containing pinholes. […] Fluorescence was detected by excitation of the fluorophores with a 488-nm laser on an Acumen Explorer (TTP Lab Tech). The total intensity in channel 2 (500-530 nm) reflected lipid droplet accumulation. Cells were detected using channel 3 (575-640 nm) with 5-um width and 100-um depth filters. The ratio of the number of objects in PMT channel 2 over the number of objects in PMT channel 3 was also calculated. Percent activity was computed relative to an internal control (100% inhibited lipid droplet deposition due to the presence of 20 uM Triacsin C), which was added to 32 wells/plate.
Potency is read from the fitted curve at half-maximal effect.

Compound | Potency | cell number change [%] | lipid storage change, negative = inhibition
O=C(CN1CCN(c2ccc(O)cc2)CC1)Nc1cc(S(=O)(=O)N2CCCCC2)ccc1Cl | inactive | 21 | 
COC(=O)c1c(C)[nH]c(C(=O)/C=C/c2ccc(C)cc2)c1C | inactive | 11.4 | 
COc1ccc(C(=O)C(C)OC(=O)c2cccc(S(=O)(=O)Nc3cc(Cl)c(OC)cc3OC)c2)cc1 (stereo not given) | inactive | -7.94 | 
O=C(CCCc1nc2ccccc2s1)N1CCN(c2ccccc2F)CC1 | inactive | 22.1 | 
CN(C)CCOC(=O)c1ccc2c(c1)S(=O)(=O)c1ccccc1C2=O | inactive | 0.995 | 
COc1cccc(CN2CC(C(=O)N3CCOCC3)CCC2=O)c1 (stereo not given) | inactive | -3.29 | 
O=c1cc(CN2CCOCC2)c2cc(Cl)c(O)cc2o1 | inactive | -11.3 | 
CN(C)S(=O)(=O)Nc1ccc(Br)cc1F | 23.1 µM (active) | -21.1 | 
Cc1onc(-c2ccccc2Cl)c1C(=O)N1CCN(C=O)CC1 | inactive |  | 
CC1CCN(S(=O)(=O)c2ccc3c(c2)N(CC(=O)NCCN2C(C)CCCC2C)C(=O)CS3)CC1 (stereo not given) | inactive |  | 
COc1ccc(CC(=O)OCC(=O)N2CCCc3ccccc32)cc1 | inactive | -4.06 | 
CC(=O)c1cccc(N(CC(=O)NC2CCCCC2)C(=O)CNC(=O)c2cccs2)c1 | inactive | 16.1 | 
Oc1ccc[n+](CCCCC[n+]2cccc(O)c2)c1 | inactive | -10 | 
CC1(C)CSC(=NCc2ccccc2)N1C(=O)c1cccc([N+](=O)[O-])c1 | inactive | 13.5 | 
CCOC(=O)c1cc(C)n(-n2cnnc2)c1C | 10.3 µM (active) | 1.94 | 
c1ccc(C(c2ccccc2)N2CCN(c3ccc4ccccc4n3)CC2)cc1 | inactive | 9.37 | 
Cc1ccc(-c2nc(CN3CCCCC3)cc(CN3CCCCC3)c2O)cc1 | inactive | 4.96 | 
COc1ccc(N2C(=O)CC(N3CCN(c4cccc(Cl)c4)CC3)C2=O)cc1 (stereo not given) | inactive | -1.05 | 
Cc1ccc2nsnc2c1NC(=O)c1cccc([N+](=O)[O-])c1 | inactive | 3.04 | 
CCC(c1nnnn1Cc1ccco1)N1CCN(C(=O)c2ccco2)CC1 (stereo not given) | inactive | 0.561 | 
O=C(c1ccc(-c2ccccc2)cc1)N1CCN(Cc2ccccn2)CC1 | inactive | -0.729 | 
CCCCC1C(=O)CC[C@H]2[C@@H]1CC(=O)[C@@H]2C/C=C\CCCC(=O)O (stereo not given in full) | 9.2 µM (active) | -6.62 | 
COc1ccc(OC)c(CNC(=O)C2CCC(=O)N(CCCN3CCCC3=O)C2)c1 (stereo not given) | inactive | 15.9 | 
O=C(c1cccc(COc2cccc3ccccc23)c1)N1CCCC1 | inactive | -5.05 | 
CCOC(=O)C1CCN(CC(=O)Nc2c(C(=O)OC)n(C)c3cccc(C)c23)CC1 | inactive | -3.82 | 

Compound | Potency | cell number change [%] | lipid storage change, negative = inhibition
Cc1nnc(NC(=O)c2ccccc2C(=O)O)s1 | inactive | 10.9 | 
Cc1c(C(=O)NCc2cccnc2)sc2nc(-c3ccccc3)cn12 | inactive | -2.88 | 
COc1ccc(CNC(=O)CN2c3ccccc3S(=O)(=O)c3ccccc32)cc1 | inactive |  | 
CCOc1ccc(S(=O)(=O)NCC2CCCO2)cc1NC(=O)c1ccccc1F (stereo not given) | inactive | 23.9 | 
Cc1ccc(-n2c3c(c(=O)[nH]c2=O)C(NS(=O)(=O)c2ccc(C)cc2)(C(F)(F)F)C(=O)N3)cc1 (stereo not given) | inactive | -0.886 | 
COc1ccc(N2CCN(c3nc4ccccn4c(=O)c3C=O)CC2)cc1 | 4.61 µM (active) | 25.2 | 
CC(C)CNC(=O)C(=O)Nc1cc2c3c(c1)CCC(=O)N3CCC2 | inactive |  | 
O=C(c1ccccc1Cl)N1CCSCC1 | inactive | 2.74 | 
O=C(Cn1nnc(-c2ccc(OCc3ccccc3F)cc2)n1)N1CCOCC1 | inactive | -16.4 | 
CC(C)C(=O)Nc1cc(=O)[nH]c2ncnn12 | 5.8 µM (active) | -10.1 | 
CN(C)c1ncc(S(=O)(=O)c2ccccc2)c(=O)[nH]1 | inactive | 19.4 | 
CC1(C)CC(NC(=O)c2cc(S(=O)(=O)N3CCOCC3)c(Cl)cc2Cl)CC(C)(C)N1 | inactive | -3.63 | 
COC(=O)c1ccc(C(=O)OCCCc2nc3ccc(N)cc3[nH]2)cc1 | inactive | 2.42 | 
O=c1c(Cl)c(N2CCNCC2)cnn1C12CC3CC(CC(C3)C1)C2 | inactive | 5.13 | 
COc1ccc(N2CCN(Cc3nc(N)nc(Nc4ccccc4OC)n3)CC2)cc1 | inactive | -16.4 | 
C[C@H](NC(=O)[C@H]1N2C(=O)c3ccccc3C2SC1(C)C)C(=O)N1CCCCC1 (stereo not given in full) | 23.1 µM (active) | -4.2 | 
CCn1c(SCc2nc3sc(C(=O)O)c(C)c3c(=O)[nH]2)nc2ccccc21 | 20.6 µM (active) |  | 
CC(C)c1ccc(OCC(=O)NC(C)c2ccccc2)cc1 (stereo not given) | inactive | -6.3 | 
OC[C@H]1O[C@@H](O[C@@H]2[C@@H](CO)O[C@@](O)(CO)[C@H]2O)[C@H](O)[C@@H](O)[C@H]1O | inactive |  | 
COc1ccc(S(=O)(=O)Nc2cccc(-n3cnnn3)c2)cc1 | inactive | -4.25 | 
Cc1cc(C)c(C)c(S(=O)(=O)N2CCC(C(=O)N3CCCC3)CC2)c1C | inactive | 0.752 | 
Cc1cc(C)c(NC(=S)N2CCC(N(C)CC3CCCO3)CC2)c(C)c1 (stereo not given) | 25.9 µM (active) | 6.74 | 
O=C(COC(=O)c1c2c(nc3ccccc13)/C(=C\c1cccs1)CCC2)Nc1ccccc1Cl | 0.58 µM (active) | -12.6 | 
CSCCC(NS(=O)(=O)c1ccccc1F)C(=O)NNC(=O)c1csc(N2CCOCC2)n1 (stereo not given) |  | -7.74 | 27.4% [at 0.0737 µM] (inactive)
CCOc1cc(C(=O)N2CCC(CC3CC(c4cccc(Br)c4)=NO3)(C(=O)NCC3CCCCC3)CC2)cc(OCC)c1OCC (stereo not given) | 2.06 µM (active) | 23.9 | 

Compound | Potency | cell number change [%] | lipid storage change, negative = inhibition
Cc1ccc(CSc2nc3ccccc3c(=O)n2C)cc1 | 16.4 µM (active) | 10.9 | 
COc1ccccc1C(=O)Nc1nnc(SCC(=O)NCc2ccco2)s1 | 20.6 µM (active) | -7.8 | 
COc1ccccc1NC(=O)/C(C#N)=C/c1cccnc1 | inactive | 14.4 | 
Cn1c(-c2sc3cc(C(F)(F)F)cnc3c2-c2cccs2)n[nH]c1=S | inactive | -11.9 | 
O=C(COc1ccc(S(=O)(=O)Nc2ccccc2)cc1)NCc1cccnc1 | inactive | -1.79 | 
Cc1ccc(N2CC(C(=O)NCCS(=O)(=O)N3CCN(c4ccc(F)cc4)CC3)CC2=O)cc1 (stereo not given) | 2.06 µM (active) | -2.39 | 
CCOC(=O)C1CCN(C(=O)c2cc(COc3ccc(OC)c4ccccc34)on2)CC1 | inactive | 0.306 | 
Cc1ccc(/C=C2\SC(=S)N(CCCC(=O)NNC(=O)c3ccccc3O)C2=O)cc1 | inactive | 17.7 | 
CC(=O)NC(Cc1ccccc1F)C(=O)NC1CCN(C(=O)NCc2ccccc2)CC1 (stereo not given) | 6.51 µM (active) | -14.1 | 
Cc1cc(C(=O)CSc2nn3c(=O)c(C(C)(C)C)nnc3s2)c(C)n1C1CC1 | inactive |  | 
CC(CCc1ccccc1)NC(=O)C1CCN(S(=O)(=O)c2cnc[nH]2)CC1 (stereo not given) | inactive |  | 
O=C(CN1CCN(C(=O)c2ccco2)CC1)Nc1cc(Cl)ccc1Cl | inactive | -13.1 | 
CCCc1cc(=O)oc2cc(C)cc(OCC(=O)NCc3ccncc3)c12 | inactive | 4.58 | 
CCOC(=O)Cn1nc(C)c([N+](=O)[O-])c1C | inactive | 2.33 | 
Cc1ccc(O)c(NC(=O)CN(C)S(=O)(=O)c2ccc(Cl)cc2)c1 | inactive | 2.51 | 
CCOc1ccccc1/C=N/n1nnnc1N | inactive | -5.74 | 
Nc1[nH]nc2nc(N3CCOCC3)nc(-c3ccccc3)c12 | inactive | -23.8 | 
Cc1ccc(CNC(=O)COc2cccc3c2OC(C)(C)C3)cc1 | 10.3 µM (active) |  | 
Cc1ccccc1NC(=O)CN1CCN(C(=O)c2ccco2)CC1 | inactive | 25 | 
Cc1nc2nc[nH]n2c(=O)c1CCOC(=O)c1ccccc1F | inactive | -14.3 | 
CCOC(=O)c1c2c3c(cccc3n(C)c1=O)C(=O)c1ccccc1-2 | 13 µM (active) | -24.8 | 
CCCCn1c(=O)[nH]c(=O)c2c1nc(-c1ccc(OC)c(Br)c1)n2CC(C)C | 0.326 µM (active) | 9.66 | 
Cc1cc(NC(=O)CSc2nc(C(C)(C)C)nc3ccccc23)no1 | inactive | -18 | 
Cn1c(CNC(=O)c2ccc3c(c2)OCO3)nnc1SCC(=O)Nc1ccccc1F | inactive | 3.42 | 
CN=C1SC(CC(=O)Nc2ccc(F)cc2F)C(=O)N1/N=C(\C)c1cccc(OCC(=O)O)c1 (stereo not given) | inactive | 5.65 | 

Compound | Potency | cell number change [%] | lipid storage change, negative = inhibition
O=C(O)C1CC=CCC1C(=O)Nc1ccccc1 (stereo not given) | inactive |  | 
O=C(NCCCn1ccnc1)c1ccc2ccccc2c1 | inactive |  | 
Cc1[nH]n(-c2ccccc2)c(=O)c1C(=O)c1ccc(Cl)cc1 | inactive | -16 | 
Cc1ccc(C(=O)NCc2ccco2)cc1S(=O)(=O)N1CCCC1 | inactive | 15 | 
CCOc1ccc(CNC(=O)C(C)n2nc(C)c3c(C)n(-c4ccccc4)nc3c2=O)cc1 (stereo not given) | inactive |  | 
COc1ccc(OC)c(-c2cc(C(=O)N3CCN(c4ncccn4)CC3)c3ccccc3n2)c1 | inactive | -4.49 | 
CCNC(=S)NCc1ccc2[nH]c(C)cc2c1 | inactive | 15.9 | 
O=C(O)CCCCCN1C(=O)/C(=C/c2ccncc2)SC1=S | inactive | 8.67 | 
O=C(Nc1nnc(SCC(=O)N2CCOCC2)s1)c1ccccc1 | inactive |  | 
COC(=O)C(C)n1nc(C)n(-c2ccc(C)cc2)c1=O (stereo not given) | inactive | -11.2 | 
CC(C(=O)NC1CCCC1)N(C(=O)Cn1nnc(-c2ccc(F)cc2)n1)c1ccccc1F (stereo not given) | inactive | -1.32 | 
COc1cccc(OCc2cc(C(=O)N3CCN(C(C)=O)CC3)no2)c1 | inactive | 19 | 
Cc1cc(-c2nc(C)c(C(=O)NNC(=O)NC(C)C)s2)no1 | inactive | 5.79 | 
Cc1nc2c(sc(=S)n2Cc2ccco2)c(=O)n1CC(=O)Nc1ccc(F)cc1 | 16.4 µM (active) | 20.2 | 
Cc1cc(NC2CCCC2)n2nc(C)c(-c3ccccc3)c2n1 | inactive | -2.08 | 
CCCCNCCOCCSc1ccc(Cl)cc1 | inactive | -17.4 | 
N#CCCN1CCN(S(=O)(=O)c2ccc(S(=O)(=O)NC3CC3)cc2)CC1 | inactive | 17.2 | 
COc1cccc(-c2cc(C(=O)Nc3ccc(OC)c(OC)c3)no2)c1 | inactive | -25.5 | 
CC(=O)/C(=C/Nc1ccc(Oc2ccccc2)cc1)c1ccccc1 | inactive |  | 
COc1cc(NC(=O)c2ccccc2)ccc1NC(=O)c1cc2ccccc2o1 | inactive | -16.3 | 
Cc1ccc(NS(=O)(=O)c2ccc(CCC(=O)NCc3ccccn3)cc2)cc1 | 2.59 µM (active) | -13.1 | 
Cc1ccc(C)c(OCC(=O)Nc2ccncc2)c1 | inactive | 4.4 | 
